Values joined by “and” are separate entries in the source; they are usually repeats but may differ in a detail not shown here. Identical values can stand only once. Inconclusive results are not listed. The source holds several records for some structures; these can differ, active in one and inactive in another. Active and inactive are the calls of the source. Unless noted, calls come from the whole dose curve.
Key:
[1] = qHTS assay to identify small molecule agonists of the sonic hedgehog signaling (Shh) pathway (AID 1259368);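 note: NIH/3T3-derived 3T3Gli1-Luc cells carrying a stable Gli1-driven firefly luciferase reporter; series mostly up to about 92 µM; nearly all actives have a fitted effect of over 15% in size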
Outline: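 NIH/3T3-derived 3T3Gli1-Luc cells with stably integrated Gli1-driven firefly luciferase, 2,000 cells/well, compounds added after 4 hr. Incubated 24 hr at 37C, 5% CO2; luminescence read after 30 min with luciferase reagent at room temperature.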

[2] = qHTS assay to identify small molecule antagonists of the sonic hedgehog signaling (Shh) pathway (AID 1259369); note: nearly all actives have a fitted effect of over 45% in size; note: potency is the fitted concentration of half-maximal effect
Outline: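 NIH/3T3-derived Gli1-Luc reporter cells plated 4 h, dosed with compound, then stimulated with conditioned medium for 24 h at 37 C. Firefly luciferase luminescence read after 30 min with detection reagent at room temperature.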

[3] = molecular target: Estrogen receptor beta (Homo sapiens) (UniProt Q92731); test: qHTS assay to identify small molecule agonists of the estrogen receptor beta (ER-beta) signaling pathway (AID 1259377; active = well fitted activation curve with a large enough effect in the signal ratio in the repeat runs, not every such curve was filed as active; the % refers to the signal ratio)
Outline: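 ER-beta-UAS-bla HEK293T cells in medium with 2% charcoal-stripped FBS were exposed to compounds for 16 h at 37C. Beta-lactamase reporter activity was read as fluorescence after 2 h with LiveBLAzer B/G FRET substrate at room temperature.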

[4] = qHTS assay to identify small molecule agonists of the androgen receptor (AR) signaling pathway in the presence of an antagonist - cell viability counter screen (AID 1259379; active = well fitted curve in the direction sought with a large enough effect in the repeat runs; an effect the other way counts as inactive or inconclusive;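 note: MDA-kb2 human breast cancer cells carrying an MMTV luciferase reporter; series mostly up to about 92 µM; nearly all actives have a fitted effect of over 25% in size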)
Outline: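 MDA-kb2 cells (MMTV-luciferase, AR/GR), 3,000/well, 5 h attachment, then 3.0 µM nilutamide (final) and compounds at 15 concentrations. Viability by CellTiter-Fluor fluorescence after 16 h at 37 °C, 0% CO2, in the reporter wells.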

[5] = qHTS assay to identify small molecule agonists of the estrogen receptor beta (ER-beta) signaling pathway - cell viability counter screen (AID 1259380; active = well fitted curve in the direction sought with a large enough effect in the repeat runs; an effect the other way counts as inactive or inconclusive; note: nearly all actives have a fitted effect of over 30% in size; note: potency is the fitted concentration of half-maximal effect)
Outline: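 ER-beta-UAS-bla HEK293T cells in medium with 2% charcoal-stripped FBS, pre-incubated 6 hr, then treated 16 hr at 37C. Cytotoxicity read in the same wells by CellTiter-Glo luminescence after 30 min at room temperature.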

[6] = molecular target: Androgen receptor (Homo sapiens) (UniProt P10275); test: qHTS assay to identify small molecule agonists of the androgen receptor (AR) signaling pathway in the presence of an antagonist (AID 1259381); note: nearly all actives have a fitted effect of over 15% in size
Outline: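 MDA-kb2 cells carrying MMTV-luciferase (AR/GR responsive), 3,000 cells/well, co-treated with 3.0 uM nilutamide final. Compounds at 15 concentrations, 16 hr at 37C without CO2. Luciferase luminescence read after 30 min with ONE-Glo.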

[7] = qHTS assay to identify small molecule agonists or antagonists of the thyroid stimulating hormone receptor (TSHR) signaling pathway - wild type cell line counter screen (AID 1259384)
Outline: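 Wild-type Hek293 cells, 800/well, 18 h at 37C, then compound with Ro20-1724 for 30 min RT. cAMP by HTRF (cAMP-d2/anti-cAMP cryptate), 1 h RT, fluorescence read. 15 concentrations, triplicates.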

[8] = molecular target: Thyrotropin receptor (Homo sapiens) (UniProt P16473); test: qHTS assay to identify small molecule antagonists of the thyroid stimulating hormone receptor (TSHR) signaling pathway (AID 1259385); note: nearly all actives have a fitted effect of over 20% in size
Outline: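 TSHR-HEK293 cells (800/well) plated 18 h, then compounds with Ro20-1724 and TSH at 1.5 ng/mL final, 30 min at room temperature. cAMP quantified by HTRF (cAMP-d2/anti-cAMP-cryptate, 1 h); 15 concentrations in triplicate.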

[9] = qHTS assay to identify small molecule agonists of the estrogen receptor alpha (ER-alpha) signaling pathway in the presence of an antagonist - cell viability counter screen (AID 1259386; active = well fitted curve in the direction sought with a large enough effect in the repeat runs; an effect the other way counts as inactive or inconclusive;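 note: cells exposed to compounds for 22 h at 37 °C before the viability read; nearly all actives have a fitted effect of over 30% in size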; note: potency is the fitted concentration of half-maximal effect)
Outline: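 Cell viability in VM7Luc4E2 cells (endogenous full-length ER-alpha) measured by CellTiter-Fluor fluorescence in the same wells as the luciferase screen. Cells pre-cultured 5 days in charcoal-stripped serum, then treated 22 h with compounds at 15 concentrations plus 10.0nM ICI-182,780.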

[10] = molecular target: Progesterone receptor (Homo sapiens) (UniProt P06401); test: qHTS assay to identify small molecule agonists of the progesterone receptor (PR) signaling pathway (AID 1346784); note: nearly all actives have a fitted effect of over 30% in size; note: potency is the fitted concentration of half-maximal effect
Outline: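 PR-UAS-bla HEK 293T cells (beta-lactamase reporter under UAS) in 2% charcoal-stripped FBS, dosed with 23 nL compound after 6 hr, incubated 16hr at 37C. LiveBLAzer B/G FRET substrate added, fluorescence read after 2 hours.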

[11] = molecular target: Progesterone receptor (Homo sapiens) (UniProt P06401); test: qHTS assay to identify small molecule antagonists of the progesterone receptor (PR) signaling pathway (AID 1346795; active = well fitted inhibition curve with a large enough effect in the signal ratio in the repeat runs, not every such curve was filed as active; the % refers to the signal ratio; note: potency is the fitted concentration of half-maximal effect)
Outline: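 PR-UAS-bla HEK293T cells with beta-lactamase reporter under UAS control, in 2% charcoal-stripped FBS, treated with compounds plus 1 nM promegestone (R5020, final) for 16 hr at 37C. Read-out: FRET beta-lactamase substrate fluorescence after 2 hr at room temperature.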

[12] = qHTS assay to identify small molecule antagonists of the progesterone receptor (PR) signaling pathway - cell viability counter screen (AID 1346798; active = well fitted curve in the direction sought with a large enough effect in the repeat runs; an effect the other way counts as inactive or inconclusive; note: nearly all actives have a fitted effect of over 50% in size; note: potency is the fitted concentration of half-maximal effect)
Outline: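 PR-UAS-bla HEK293T cells, 3,000/well in 2% charcoal-stripped FBS medium, dosed with compounds plus R5020 agonist and incubated 16 h at 37C. Viability then measured in the same wells by CellTiter-Glo luminescence after 30 min at RT.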

[13] = qHTS assay to identify small molecule agonists of the progesterone receptor (PR) signaling pathway - cell viability counter screen (AID 1346799); note: nearly all actives have a fitted effect of over 45% in size; note: potency is the fitted concentration of half-maximal effect
Outline: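 Counter screen in the PR-UAS-bla HEK293T wells (2% charcoal-stripped FBS, 16 h compound exposure at 37 C) after the bla read. CellTiter-Glo added, 30 min at room temperature, luminescence read as cell viability.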

[14] = qHTS assay to identify small molecule antagonists of the TGF-beta/Smad signaling pathway - cell viability counter screen (AID 1346824; active = well fitted curve in the direction sought with a large enough effect in the repeat runs; an effect the other way counts as inactive or inconclusive; note: nearly all actives have a fitted effect of over 50% in size)
Outline: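 SBE-bla HEK 293T cells, incubated overnight, then compound plus 0.25 ng/mL TGF-beta1 (stock added) for 5 hr at 37 C. Viability was read in the same wells by CellTiter-Glo luminescence after 30 min at room temperature.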

[15] = qHTS assay to identify small molecule agonists of the TGF-beta/Smad signaling pathway - cell viability counter screen (AID 1346829; active = well fitted curve in the direction sought with a large enough effect in the repeat runs; an effect the other way counts as inactive or inconclusive; note: top concentration of the series differs between compounds; nearly all actives have a fitted effect of over 45% in size)
Outline: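 Luminescence from CellTiter-Glo, read after a 30 min room-temperature incubation, gives cell viability of SBE-bla HEK 293T cells treated 5 hr with compounds at 37 C.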

[16] = qHTS assay to identify small molecule agonists of the TGF-beta/Smad signaling pathway (AID 1346859; active = well fitted activation curve with a large enough effect in the signal ratio in the repeat runs, not every such curve was filed as active; the % refers to the signal ratio; note: series mostly up to about 77 µM)
Outline: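 SBE-bla HEK293T cells plated overnight, then compound exposure for 5 h at 37 C. Beta-lactamase reporter read with LiveBLAzer B/G FRET substrate after 2 h at room temperature, fluorescence at 405 nm excitation, 460/530 nm emission.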

[17] = molecular target: Thyrotropin-releasing hormone receptor (Homo sapiens) (UniProt P34981); test: qHTS assay to identify small molecule antagonists of the thyrotropin-releasing hormone receptor (TRHR) signaling pathway (AID 1346877; active = well fitted inhibition curve with a large enough effect in the repeat runs, not every such curve was filed as active; note: series mostly up to about 51 µM)
Outline: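 TRHR-expressing HEK293 cells loaded with calcium dye for 2 h at 37 C; compounds pre-incubated 5 min at room temperature before TRH challenge at 1 nM final. Intracellular calcium fluorescence read kinetically for 3 min; 15 concentrations in triplicate.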

[18] = qHTS assay to identify small molecule antagonists of the estrogen receptor beta (ER-beta) signaling pathway - cell viability counter screen (AID 1259382; active = well fitted curve in the direction sought with a large enough effect in the repeat runs; an effect the other way counts as inactive or inconclusive; note: series mostly up to about 92 µM; nearly all actives have a fitted effect of over 55% in size)
Outline: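 ER-beta-UAS-bla HEK293T cells in 2% charcoal-stripped FBS medium, treated with compound plus 1 nM 17-beta-estradiol for 16 h at 37C. Viability read by CellTiter-Glo luminescence after 30 min at room temperature in the same wells.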

[19] = molecular target: Estrogen receptor (Homo sapiens) (UniProt P03372); test: qHTS assay to identify small molecule agonists of the estrogen receptor alpha (ER-alpha) signaling pathway in the presence of an antagonist (AID 1259383); note: top concentration of the series differs between compounds; nearly all actives have a fitted effect of over 15% in size
Outline: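 VM7Luc4E2 cells express endogenous full-length ER-alpha with an ERE-luciferase reporter and were hormone-deprived for 5 days. Compounds at 15 concentrations were added with 10.0nM ICI-182,780 for 22hr at 37C. Luminescence was read with ONE-Glo.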

[20] = molecular target: Estrogen receptor beta (Homo sapiens) (UniProt Q92731); test: qHTS assay to identify small molecule antagonists of the estrogen receptor beta (ER-beta) signaling pathway (AID 1259378; active = well fitted inhibition curve with a large enough effect in the signal ratio in the repeat runs, not every such curve was filed as active; the % refers to the signal ratio; note: potency is the fitted concentration of half-maximal effect)
Outline: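 ER-beta-UAS-bla HEK293T cells in 2% charcoal-stripped FBS medium treated with compound plus 1nM final 17-beta-estradiol for 16 hr at 37C. Beta-lactamase reporter read by FRET substrate fluorescence after 2 hours at room temperature.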

Measured: Potency

Estrogen receptor beta (Homo sapiens), sequence (Q92731 whole entry, looked up): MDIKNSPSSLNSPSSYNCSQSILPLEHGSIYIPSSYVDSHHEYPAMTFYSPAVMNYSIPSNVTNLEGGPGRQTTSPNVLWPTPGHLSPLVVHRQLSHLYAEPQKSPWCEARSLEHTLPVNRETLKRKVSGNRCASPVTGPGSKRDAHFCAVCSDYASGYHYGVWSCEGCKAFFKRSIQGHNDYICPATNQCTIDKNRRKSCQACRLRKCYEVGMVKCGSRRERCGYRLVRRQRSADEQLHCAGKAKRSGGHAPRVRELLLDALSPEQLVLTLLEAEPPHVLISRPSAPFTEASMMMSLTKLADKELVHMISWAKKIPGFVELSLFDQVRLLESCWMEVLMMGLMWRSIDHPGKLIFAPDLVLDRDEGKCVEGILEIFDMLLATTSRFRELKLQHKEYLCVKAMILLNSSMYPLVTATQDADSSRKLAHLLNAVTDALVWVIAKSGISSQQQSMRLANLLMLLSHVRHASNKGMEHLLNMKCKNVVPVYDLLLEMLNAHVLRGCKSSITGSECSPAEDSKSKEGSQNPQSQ
Progesterone receptor (Homo sapiens), sequence (P06401 whole entry, looked up): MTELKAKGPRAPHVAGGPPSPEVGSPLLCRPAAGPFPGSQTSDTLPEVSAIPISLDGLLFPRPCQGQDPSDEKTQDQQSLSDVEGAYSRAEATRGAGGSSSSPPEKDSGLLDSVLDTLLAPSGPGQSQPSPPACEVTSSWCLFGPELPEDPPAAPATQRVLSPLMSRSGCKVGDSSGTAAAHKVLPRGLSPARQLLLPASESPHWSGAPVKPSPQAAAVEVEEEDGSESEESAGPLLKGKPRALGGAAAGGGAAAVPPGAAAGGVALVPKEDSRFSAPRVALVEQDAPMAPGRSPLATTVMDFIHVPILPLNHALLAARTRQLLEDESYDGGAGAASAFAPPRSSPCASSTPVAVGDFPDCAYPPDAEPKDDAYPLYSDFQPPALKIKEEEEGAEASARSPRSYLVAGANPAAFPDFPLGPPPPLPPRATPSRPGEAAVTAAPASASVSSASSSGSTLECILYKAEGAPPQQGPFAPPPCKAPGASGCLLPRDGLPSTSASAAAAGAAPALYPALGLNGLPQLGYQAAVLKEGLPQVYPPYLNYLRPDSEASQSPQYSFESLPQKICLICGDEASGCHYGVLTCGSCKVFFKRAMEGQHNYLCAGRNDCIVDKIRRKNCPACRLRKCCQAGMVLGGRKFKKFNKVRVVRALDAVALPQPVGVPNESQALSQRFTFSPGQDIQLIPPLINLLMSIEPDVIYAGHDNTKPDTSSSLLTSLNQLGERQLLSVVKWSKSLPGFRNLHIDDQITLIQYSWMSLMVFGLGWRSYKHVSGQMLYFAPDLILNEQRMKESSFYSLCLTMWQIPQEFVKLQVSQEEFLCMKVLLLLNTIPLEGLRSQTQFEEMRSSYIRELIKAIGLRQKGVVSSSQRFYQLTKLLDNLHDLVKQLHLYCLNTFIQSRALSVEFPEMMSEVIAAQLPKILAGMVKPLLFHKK
Thyrotropin receptor (Homo sapiens), sequence (P16473 whole entry, looked up): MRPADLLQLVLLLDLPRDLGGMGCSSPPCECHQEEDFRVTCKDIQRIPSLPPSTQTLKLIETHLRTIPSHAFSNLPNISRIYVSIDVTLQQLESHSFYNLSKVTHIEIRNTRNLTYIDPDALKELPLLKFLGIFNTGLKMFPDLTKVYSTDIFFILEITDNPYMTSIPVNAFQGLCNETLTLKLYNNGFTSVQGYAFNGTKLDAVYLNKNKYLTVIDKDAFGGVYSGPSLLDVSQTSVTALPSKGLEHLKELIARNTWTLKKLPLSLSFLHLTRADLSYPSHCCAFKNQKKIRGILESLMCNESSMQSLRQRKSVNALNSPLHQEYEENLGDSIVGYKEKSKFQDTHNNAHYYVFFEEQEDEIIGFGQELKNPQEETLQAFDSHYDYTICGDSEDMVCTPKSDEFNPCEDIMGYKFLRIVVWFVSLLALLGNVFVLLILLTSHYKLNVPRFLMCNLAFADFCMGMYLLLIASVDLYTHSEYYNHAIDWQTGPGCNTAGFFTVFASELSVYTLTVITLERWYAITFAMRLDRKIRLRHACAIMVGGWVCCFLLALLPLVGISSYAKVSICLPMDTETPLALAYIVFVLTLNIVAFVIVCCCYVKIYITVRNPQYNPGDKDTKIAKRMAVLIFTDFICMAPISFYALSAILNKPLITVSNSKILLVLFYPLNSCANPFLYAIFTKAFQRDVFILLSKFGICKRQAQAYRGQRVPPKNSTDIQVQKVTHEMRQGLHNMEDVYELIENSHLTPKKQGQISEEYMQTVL
Androgen receptor (Homo sapiens), sequence (P10275 whole entry, looked up): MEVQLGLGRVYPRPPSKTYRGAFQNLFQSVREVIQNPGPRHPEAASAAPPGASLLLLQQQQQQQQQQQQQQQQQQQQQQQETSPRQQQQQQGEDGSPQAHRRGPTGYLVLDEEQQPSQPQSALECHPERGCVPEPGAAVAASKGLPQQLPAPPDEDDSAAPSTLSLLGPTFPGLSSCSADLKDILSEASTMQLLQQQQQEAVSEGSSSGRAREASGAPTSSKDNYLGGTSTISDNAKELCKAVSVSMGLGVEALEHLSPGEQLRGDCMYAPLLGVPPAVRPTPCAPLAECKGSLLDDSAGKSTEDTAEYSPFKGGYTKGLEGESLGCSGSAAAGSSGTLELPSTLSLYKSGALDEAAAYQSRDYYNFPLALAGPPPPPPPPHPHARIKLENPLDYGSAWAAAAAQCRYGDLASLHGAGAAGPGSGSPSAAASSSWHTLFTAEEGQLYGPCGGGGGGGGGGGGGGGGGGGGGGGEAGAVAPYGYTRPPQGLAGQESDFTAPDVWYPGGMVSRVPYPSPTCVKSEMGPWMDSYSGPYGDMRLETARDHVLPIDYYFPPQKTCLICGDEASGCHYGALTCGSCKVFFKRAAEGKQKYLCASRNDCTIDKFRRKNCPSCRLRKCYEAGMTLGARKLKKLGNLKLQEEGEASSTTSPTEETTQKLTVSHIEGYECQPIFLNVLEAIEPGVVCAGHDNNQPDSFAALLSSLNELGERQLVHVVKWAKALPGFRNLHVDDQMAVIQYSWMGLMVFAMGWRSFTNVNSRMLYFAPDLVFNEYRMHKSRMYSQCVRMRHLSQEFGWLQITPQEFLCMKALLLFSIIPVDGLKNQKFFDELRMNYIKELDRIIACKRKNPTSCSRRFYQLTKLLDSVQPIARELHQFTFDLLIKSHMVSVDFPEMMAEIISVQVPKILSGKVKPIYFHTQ
Estrogen receptor (Homo sapiens), sequence (P03372 whole entry, looked up): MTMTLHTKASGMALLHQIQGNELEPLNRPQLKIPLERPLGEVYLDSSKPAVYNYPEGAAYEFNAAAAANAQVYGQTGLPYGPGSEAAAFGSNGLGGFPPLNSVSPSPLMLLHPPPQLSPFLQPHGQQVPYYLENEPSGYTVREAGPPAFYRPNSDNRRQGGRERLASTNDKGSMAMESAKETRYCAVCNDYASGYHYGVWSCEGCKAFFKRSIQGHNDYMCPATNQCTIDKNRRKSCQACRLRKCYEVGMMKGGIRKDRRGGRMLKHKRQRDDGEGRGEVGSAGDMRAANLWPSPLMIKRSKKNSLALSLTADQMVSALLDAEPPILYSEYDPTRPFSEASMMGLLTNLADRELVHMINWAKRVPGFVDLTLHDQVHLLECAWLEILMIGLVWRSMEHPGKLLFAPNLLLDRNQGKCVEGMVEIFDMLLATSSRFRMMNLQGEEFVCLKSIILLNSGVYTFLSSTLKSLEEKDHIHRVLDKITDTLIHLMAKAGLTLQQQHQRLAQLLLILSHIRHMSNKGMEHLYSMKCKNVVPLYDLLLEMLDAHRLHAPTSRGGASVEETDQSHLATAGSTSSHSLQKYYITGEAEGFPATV
Thyrotropin-releasing hormone receptor (Homo sapiens), sequence (P34981 whole entry, looked up): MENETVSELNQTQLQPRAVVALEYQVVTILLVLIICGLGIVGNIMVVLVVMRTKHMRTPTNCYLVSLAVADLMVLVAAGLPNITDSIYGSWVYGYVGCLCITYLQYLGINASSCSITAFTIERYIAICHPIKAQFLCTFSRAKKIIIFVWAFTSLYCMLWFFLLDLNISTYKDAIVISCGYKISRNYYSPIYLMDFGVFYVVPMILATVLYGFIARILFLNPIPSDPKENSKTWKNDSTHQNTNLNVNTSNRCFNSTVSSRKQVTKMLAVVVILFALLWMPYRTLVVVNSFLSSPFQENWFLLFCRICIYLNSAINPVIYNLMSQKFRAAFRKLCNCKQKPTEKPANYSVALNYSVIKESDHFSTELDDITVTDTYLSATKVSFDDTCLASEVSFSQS

C[C@@H]1O[C@@H](OC[C@H]2O[C@@H](Oc3c(-c4ccc(O)c(O)c4)oc4cc(O)cc(O)c4c3=O)[C@H](O)[C@@H](O)[C@@H]2O)[C@H](O)[C@H](O)[C@H]1O
active: [9] 54.9 µM
not listed: [18] | [19] | [20]
inactive: all other assays above

CC(=O)[C@@]1(O)CC[C@H]2[C@@H]3CCC4=CC(=O)CC[C@]4(C)[C@H]3CC[C@@]21C
active: [10] 3.35 µM
not listed: [6] | [13] | [19] | [20]
inactive: all other assays above

CCCCC(CC)COC(C)=O (stereo not drawn)
not listed: [6] | [19] | [20]
inactive: all other assays above

CCCCOCCOCCOC(=O)CCCCC(=O)OCCOCCOCCCC
not listed: [6] | [18] | [20]
inactive: all other assays above

NCc1cccc(CN)c1
not listed: [4] | [6] | [20]
inactive: all other assays above

O=C(Oc1ccccc1)c1ccc(O)cc1
active: [20] 48.9 µM | [11] 61.1 µM
not listed: [3] | [6] | [18] | [19]
inactive: all other assays above

C=C(C)C(=O)OCC(CC)(COC(=O)C(=C)C)COC(=O)C(=C)C
not listed: [2] | [3] | [6] | [16] | [19] | [20]
inactive: all other assays above

CCCCCCOC(C)=O
inactive and 8.63 µM (active): [13]
inactive and 30.6 µM (active): [5]
not listed: [3] | [6] | [12] | [17] | [20]
inactive: all other assays above

C=C(C#N)C(=O)OCC
inactive and 15.4 µM (active): [2]
not listed: [3] | [6] | [18] | [19] | [20]
inactive: all other assays above

OC[C@@H](O)[C@@H](O)[C@H](O)[C@@H](O)CO
not listed: [3] | [6] | [17] | [18] | [20]
inactive: all other assays above

COCC(C)O (stereo not drawn)
not listed: [3] | [6] | [20]
inactive: all other assays above

CC(C)NCC(O)COc1cccc2ccccc12 (stereo not drawn)
active: [2] 24.3 µM | [5] 55 µM and 54.5 µM | [12] 30.9 µM and 27.3 µM
not listed: [6] | [7] | [8] | [13] | [18] | [19] | [20]
inactive: all other assays above

OC[C@@H](O)[C@H](O)[C@H](O)[C@@H](O)CO
not listed: [3] | [6] | [17] | [20]
inactive: all other assays above

Cc1cc(=O)[nH]c(C(C)C)n1
not listed: [3] | [18]
inactive: all other assays above

— PubChem BioAssay (Tox21)
